# Screens as filed in PubChem.
# A selection: hits, their analogues and other compounds. The true share with any hit is near 11%.
# HCV inhibitor: HCV inhibition. 340,000 compounds, 3.4% hits. Potency, µM (doses to about 41.8 µM), inactives show at the highest dose activity change, negative = inhibition, hits mostly inhibitors. Huh7.5.1 HCVcc-Cre infection, luciferase reporter, 44 h. AID 651820
#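 After 44 h co-culture of compound, cells and HCVcc-Cre (~0.5 moi), substrate is added for 15 min at room temperature and luciferase measured over 15 sec. Cells were seeded at 1,000/well and pre-cultured 4 h.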
# AMA1-RON2 inh: disrupts binding of P. falciparum AMA1 to RON2; AID 720542; 360,000 compounds, 0.2% hits; Potency, µM (top dose mostly 58.2 µM), inactives show top-dose activity change, negative = inhibition, usual class: inhibitors; AlphaScreen AMA1-biotinylated RON2 peptide binding;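 also: 0% = vehicle wells and -100% = peptide control; nearly all actives have a fitted effect of over 45% in size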
#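 AMA1 (3D7) with his tag at 25 nM final met compounds first, then biotinylated RON2 peptide at 25 nM; detection used donor plus acceptor beads, 10 µg/mL apiece, read by AlphaScreen after 30 min at room temperature.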
# AmpC inh no detg: inhibitors of E. coli AmpC beta-lactamase without detergent. 330,000 compounds, 0.52% hits. Potency, µM (highest dose often 57.1 µM), inactives show at the highest dose activity change, negative = inhibition, actives largely listed as inhibitors. AmpC nitrocefin hydrolysis, absorbance 480 nm, 0.0001% Triton. P00811. AID 485341;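 also: plate controls were no compound for no effect and no enzyme for full effect; nearly all actives have a fitted effect of over 20% in size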
# Target sequence (P00811 whole entry, looked up): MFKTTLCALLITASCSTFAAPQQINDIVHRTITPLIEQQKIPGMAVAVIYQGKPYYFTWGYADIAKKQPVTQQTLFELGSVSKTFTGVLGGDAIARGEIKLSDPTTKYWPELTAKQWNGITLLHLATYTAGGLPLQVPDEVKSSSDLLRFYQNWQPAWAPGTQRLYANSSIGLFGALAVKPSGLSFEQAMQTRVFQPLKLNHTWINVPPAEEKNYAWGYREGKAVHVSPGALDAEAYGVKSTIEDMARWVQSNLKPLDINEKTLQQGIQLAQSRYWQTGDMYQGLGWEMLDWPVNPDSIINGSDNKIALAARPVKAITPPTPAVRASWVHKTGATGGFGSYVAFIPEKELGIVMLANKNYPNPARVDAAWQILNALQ
#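 AmpC (5.3 nM in the dispensed reagent) in 20 mM phosphate pH 7.0 with 0.01% (detergent screen) or 0.0001% Triton X-100 was preincubated with compounds for 15 min at room temperature. Nitrocefin was then added from an 800 uM solution, and hydrolysis was followed at 480 nm.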
# AmpC inh detg: inhibitors of E. coli AmpC beta-lactamase with detergent | 370,000 compounds, 0.041% hits | AmpC hydrolysis of nitrocefin, absorbance 480 nm, 0.01% Triton | Potency, µM (highest dose often 114 µM), inactives show top-dose activity change, negative = inhibition, usual class: inhibitors | P00811;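 also: 0% = no-compound wells and -100% = no-enzyme wells; nearly all actives have a fitted effect of over 25% in size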
#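 AmpC (5.3 nM in the dispensed reagent) in 20 mM phosphate pH 7.0 with 0.01% (detergent screen) or 0.0001% Triton X-100 was preincubated with compounds for 15 min at room temperature. Nitrocefin was then added from an 800 uM solution, and hydrolysis was followed at 480 nm.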
# Pf growth 96h: P. falciparum growth inhibition at 96 hour, primary screen for plastid delayed-death inhibitors | P. falciparum luciferase reporter growth, 96 h | Potency, µM (titrated, usually from 28.7 µM), for the others: top-dose activity change, negative = inhibition, actives largely listed as inhibitors | 320,000 compounds, 6.9% hits
#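 Parasite growth measured via integrated firefly luciferase reporter in P. falciparum. Infected erythrocytes at 2% hematocrit, 0.05% parasitemia final were treated 96 hours at 37 C under 5% CO2, and luminescence was read.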
# Pf growth 48h: inhibits P. falciparum growth in the first generation, 48 h; P. falciparum luciferase growth in erythrocytes, 48 h; Potency, µM (top dose mostly 28.7 µM), without a hit: at the highest dose activity change, negative = inhibition, hits mostly inhibitors; 310,000 compounds, 5.9% hits; AID 504832
#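 Erythrocytes infected with P. falciparum carrying an integrated firefly luciferase reporter (2% hematocrit, 0.1% parasitemia final) were exposed to compounds in RPMI 1640 with 0.5% Albumax at 37 C, 5% CO2. Growth inhibition was scored as reduced luminescence.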
# * = called active by the depositor; ? = inconclusive; . = no result shown; [ ] = dose if it differs, or a comment. Calls follow the shape of the dose curve; as a rule, active = well fitted curve in the direction sought with a large enough effect; inconclusive = small, poorly fitted or top-dose-only effect, or another doubt; inactive = no such curve, though single readings can be large; an effect the other way counts as inactive or inconclusive. Unless noted, % is scaled to controls: 0 for no effect and ±100 for the full control effect; potency is read from the fitted curve at half-maximal effect.
SMILES,HCV inhibitor,AMA1-RON2 inh,AmpC inh no detg,AmpC inh detg,Pf growth 96h,Pf growth 48h
O=C(Cn1ncc2c3ccccc3n(Cc3ccccc3)c2c1=O)N1CCN(c2ccccn2)CC1,-11%,-1%,10%,-8%,16%,?
COc1ccc(C(C(=O)NC(C)(C)C)N(C(=O)CCC(=O)Nc2cc(C)on2)c2cccc(F)c2)cc1 (centres undefined),-11%,6%,76%,?,29%,?
CCC(CO)[n+]1c(C)cc(/C=C2\Sc3ccccc3N2Cc2ccccc2)cc1C (centres undefined),?,6%,34%,2%,?,0.37µM*
O=C(N/N=C(\c1ccccc1)c1cccnc1)c1cccc(F)c1,?,3%,-36%,-17%,?,1.9µM*
COC(=O)c1ccc(N2CCC(c3cc(-c4ccc(OC)cc4)n[nH]3)CC2)c([N+](=O)[O-])c1,11µM*,?,-13%,?,?,?
CN1CCN(CC#Cc2ccccc2)CC1CCO (centres undefined),15%,-7%,-25%,-14%,4.1µM*,1%
COc1ccc(-n2c(=O)c3ccc(C(=O)NCc4ccc(C)cc4)cc3n(Cc3ccc(F)cc3Cl)c2=O)cc1,.,.,.,-2%,.,.
COc1cc(OC)cc(-c2c(C#Cc3ccsc3)c3cc(-c4ccc(OC)c(OC)c4)ccc3n2C)c1,?,2%,-16%,.,.,.
CCOC(=O)c1cc(OC(=O)c2ccccc2C)n(-c2ccccc2)n1,.,.,.,15%,.,.
O=C(NCc1ccccc1)c1cnc2sc(N3CCCC3)nn2c1=O,.,.,.,2%,.,.
COc1cccc2c1cc1c(=O)n(CC(=O)N3CCN(c4ccccc4F)CC3)nc(C)n12,.,.,.,24%,.,.
Cc1ccc(Cn2c(C)c3cnn(CC(=O)O)c(=O)c3c2C)cc1,.,.,.,9%,.,.
CCOC(=O)C1CCCN(C/C(O)=C(\C#N)c2nc(-c3ccccc3)cs2)C1 (centres undefined),4%,22%,8%,0%,13µM*,28%
Cc1ccc(-c2[nH]c(-c3ccc(Cl)cc3)nc2SCC(=O)NCC2CCCO2)cc1 (centres undefined),16%,-10%,-13%,7%,9.3µM*,?
O=C1C2C3C=CC(CO)(O3)C2C(=O)N1c1ccccc1-c1ccccc1 (centres undefined),-27%,-2%,-26%,?,5.9µM*,?
CCOC(=O)c1ccc(-n2c(C)ccc2C)cc1,32%,-10%,-21%,0%,7.4µM*,-23%
COc1ccc(OC)c(C2=NOC(C(=O)NCCN3CCOCC3)C2)c1 (centres undefined),10%,8%,-18%,?,28%,-4%
O=C(OCc1ccccc1)c1cc(S(=O)(=O)N2CCCCC2)ccc1N1CCOCC1,?,3%,43%,1%,12µM*,?
O=S(=O)(c1ccc(Br)cc1)c1cnc2ccccc2n1,?,-27%,-23%,2%,12µM*,?
O=C(CN1C(=O)c2cccnc2Oc2ccc(Cl)cc21)N1CCCCCC1,2%,-2%,18%,4%,-13%,?
CCCc1nc(-c2cc3ccc(C)cc3[nH]c2=O)no1,-15%,-8%,-5%,?,3.7µM*,6%
CC(O)/C=C/C1OC(=O)CC1Nc1ccc(C=O)cc1 (centres undefined),16%,19%,6%,0%,7.4µM*,42%
